Inhibition data for five molecules are collected here from PubChem BioAssay AID1006 (Sanford-Burnham Center for Chemical Genomics, 2008).

Molecules are shown by their SMILES. Among all 200,000 compounds or so, about 3,000 (1.5%) were called active.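 How the source made its calls: active means inhibition above about 50% when tested at 10 µM (limit read from the data); inactive means the rest.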 Only a selection was taken, and actives are over-represented in it overall.

The target of this assay is Luciferin 4-monooxygenase (Photinus pyralis) (UniProt P08659). As to the kind of experiment: inhibition of purified FLuc reporter enzyme – biochemical, luminescence, ATPLite, artefact control for luciferase-based inhibitor screens, primary screen (AID 1006). The settings on record: ATPLite firefly luciferase biochemical luminescence, 10 min; at 10 µM; hits give high values. On the technique in general: In ATP-based viability assays light output follows the ATP content of the culture.
Chain of Luciferin 4-monooxygenase (Photinus pyralis) (P08659 whole entry, looked up): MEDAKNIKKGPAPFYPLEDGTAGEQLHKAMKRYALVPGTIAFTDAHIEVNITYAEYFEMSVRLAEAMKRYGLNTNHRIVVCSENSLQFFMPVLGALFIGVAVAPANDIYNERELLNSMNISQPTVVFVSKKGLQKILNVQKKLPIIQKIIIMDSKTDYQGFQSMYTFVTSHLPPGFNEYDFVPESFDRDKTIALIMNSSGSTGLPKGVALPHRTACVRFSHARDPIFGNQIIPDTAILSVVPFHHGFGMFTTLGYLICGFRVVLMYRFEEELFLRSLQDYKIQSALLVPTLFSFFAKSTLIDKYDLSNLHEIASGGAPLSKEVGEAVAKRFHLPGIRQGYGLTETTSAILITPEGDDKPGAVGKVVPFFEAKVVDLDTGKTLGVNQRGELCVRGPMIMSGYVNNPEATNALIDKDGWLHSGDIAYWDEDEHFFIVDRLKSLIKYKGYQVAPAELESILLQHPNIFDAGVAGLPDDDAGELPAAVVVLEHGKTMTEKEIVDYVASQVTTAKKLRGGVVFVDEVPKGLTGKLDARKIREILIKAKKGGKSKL
For orientation: inhibition means the drop in the measured response relative to a control, in per cent. `Cc1nn(Cc2ccccc2Cl)c(Cl)c1C(=O)OC(C(=O)NC(N)=O)C(C)C` (stereo not given): the inhibition is -7% (inactive).

For `COc1cccc(-c2nc3ccc(N4CCN(C)CC4)cc3[nH]2)c1`, the inhibition is 95.8% (active). Turning to `Cc1nc2ccc(N3CCN(C)CC3)cc2nc1C`, the inhibition is 15.6% (inactive). Take `Cc1ccnc(-n2c(C)cc(/C=C3\C(=O)NC(=S)N(C)C3=O)c2C)c1`: the inhibition was 5.2% (inactive).

Take `CN1CCN(c2cc(N3CCNCC3)ccc2[N+](=O)[O-])CC1`: the inhibition is 5.2% (inactive).
